Assay results: PubChem BioAssay (NCATS)
Inconclusive results are not listed. Calls of active or inactive are those of the source. The call rests on the fitted dose curve; in most records, active means well fitted curve in the direction sought with a large enough effect; inconclusive means small, poorly fitted or top-dose-only effect, or another doubt; inactive means no such curve, though single readings can be large; an effect the other way counts as inactive or inconclusive.

Key:
[1] = qHTS of pediatric cancer cell lines to identify multiple opportunities for drug repurposing: Primary screen for U-2 OS cells (AID 1347096); further: nearly all actives have a fitted effect of over 50% in size; further: potency means the concentration at half of the fitted maximal effect
Summary of the method: (§1)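 Viability after 48 h compound treatment at 37C, 500-1,000 cells/well, read as ATP luminescence with CellTiter-Glo. Primary screens used 11-point (MIPE, 0.78 nM-46 µM) or 8-point (NPC, 0.59 nM-46 µM) final concentrations; follow-up screens used 11-point dilutions.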

[2] = qHTS of pediatric cancer cell lines to identify multiple opportunities for drug repurposing: Primary screen for Saos-2 cells (AID 1347097); further: nearly all actives have a fitted effect of over 40% in size; further: potency means the concentration at half of the fitted maximal effect
Summary of the method: (§2)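 ATP-based luminescence (CellTiter-Glo) quantifies viability after a 48-hour exposure. Compounds are dosed across 8 or 11 final concentrations; DMSO and 2.3 µM bortezomib serve as controls.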

[3] = qHTS of pediatric cancer cell lines to identify multiple opportunities for drug repurposing: Primary screen for SK-N-SH cells (AID 1347098); further: nearly all actives have a fitted effect of over 65% in size; further: potency means the concentration at half of the fitted maximal effect
Summary of the method: (§3)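 Cells (500-1,000/well) rested 5 h, then received compounds for 48 h; metabolically active cells were measured by CellTiter-Glo luminescence. Final concentrations spanned up to 46 µM (MIPE, 11-point) or 0.59 nM-46 µM (NPC, 8-point) in primary screens, 11-point in follow-ups.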

[4] = qHTS of pediatric cancer cell lines to identify multiple opportunities for drug repurposing: Primary screen for NB1643 cells (AID 1347099); further: nearly all actives have a fitted effect of over 50% in size; further: potency means the concentration at half of the fitted maximal effect
Summary of the method: as §2

[5] = qHTS of pediatric cancer cell lines to identify multiple opportunities for drug repurposing: Primary screen for LAN-5 cells (AID 1347100); further: potency means the concentration at half of the fitted maximal effect
Summary of the method: as §1

[6] = qHTS of pediatric cancer cell lines to identify multiple opportunities for drug repurposing: Primary screen for Rh18 cells (AID 1347102); further: nearly all actives have a fitted effect of over 65% in size; further: potency means the concentration at half of the fitted maximal effect
Summary of the method: as §1

[7] = qHTS of pediatric cancer cell lines to identify multiple opportunities for drug repurposing: Primary screen for OHS-50 cells (AID 1347103); further: nearly all actives have a fitted effect of over 40% in size; further: potency means the concentration at half of the fitted maximal effect
Summary of the method: as §3

[8] = qHTS of pediatric cancer cell lines to identify multiple opportunities for drug repurposing: Primary screen for RD cells (AID 1347104); further: nearly all actives have a fitted effect of over 55% in size; further: potency means the concentration at half of the fitted maximal effect
Summary of the method: as §2

[9] = qHTS of pediatric cancer cell lines to identify multiple opportunities for drug repurposing: Primary screen for MG 63 (6-TG R) cells (AID 1347105); further: nearly all actives have a fitted effect of over 50% in size; further: potency means the concentration at half of the fitted maximal effect
Summary of the method: as §2

[10] = qHTS of pediatric cancer cell lines to identify multiple opportunities for drug repurposing: Primary screen for Rh30 cells (AID 1347107); further: series mostly up to about 46 µM; nearly all actives have a fitted effect of over 75% in size
Summary of the method: as §1

[11] = qHTS of pediatric cancer cell lines to identify multiple opportunities for drug repurposing: Primary screen for Rh41 cells (AID 1347108); further: nearly all actives have a fitted effect of over 70% in size; further: potency means the concentration at half of the fitted maximal effect
Summary of the method: as §2

[12] = qHTS of pediatric cancer cell lines to identify multiple opportunities for drug repurposing: Confirmatory screen for A673 cells (AID 1347110);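 further: cells exposed to compound for 48 h before the viability read; nearly all actives have a fitted effect of over 65% in size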; further: potency means the concentration at half of the fitted maximal effect
Summary of the method: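 Concentration-response curves came straight from titrations: 11 points (0.78 nM to 46 µM) for MIPE and several concentrations (0.59 nM to 46 µM) for NPC in primary, 11 points in follow-up. Readout: ATP luminescence at 48 h.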

[13] = qHTS of pediatric cancer cell lines to identify multiple opportunities for drug repurposing: Confirmatory screen for SJ-GBM2 cells (AID 1347116); further: nearly all actives have a fitted effect of over 60% in size; further: potency means the concentration at half of the fitted maximal effect
Summary of the method: (§4)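 Viability measured as metabolically active cells via CellTiter-Glo luminescence following 48 hours of compound exposure, 11-point dilutions in confirmatory testing. 500-1,000 cells/well plated 5 hours before dosing; controls were DMSO and 2.3 µM bortezomib.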

[14] = qHTS of pediatric cancer cell lines to identify multiple opportunities for drug repurposing: Primary screen for control Hh wild type fibroblast cells (AID 1347106); further: nearly all actives have a fitted effect of over 55% in size; further: potency means the concentration at half of the fitted maximal effect
Summary of the method: as §1

[15] = qHTS of pediatric cancer cell lines to identify multiple opportunities for drug repurposing: Primary screen for BT-12 cells (AID 1347101); further: potency means the concentration at half of the fitted maximal effect; nearly all actives have a fitted effect of over 25% in size
Summary of the method: as §3

[16] = qHTS of pediatric cancer cell lines to identify multiple opportunities for drug repurposing: Confirmatory screen for NB1643 cells (AID 1347109); further: potency means the concentration at half of the fitted maximal effect; nearly all actives have a fitted effect of over 45% in size
Summary of the method: as §1

[17] = qHTS of pediatric cancer cell lines to identify multiple opportunities for drug repurposing: Confirmatory screen for BT-12 cells (AID 1347112); further: potency means the concentration at half of the fitted maximal effect; nearly all actives have a fitted effect of over 55% in size
Summary of the method: as §1

[18] = qHTS of pediatric cancer cell lines to identify multiple opportunities for drug repurposing: Confirmatory screen for DAOY cells (AID 1347114); further: nearly all actives have a fitted effect of over 65% in size; further: potency means the concentration at half of the fitted maximal effect
Summary of the method: as §4

[19] = qHTS of pediatric cancer cell lines to identify multiple opportunities for drug repurposing: Confirmatory screen for BT-37 cells (AID 1347117); further: potency means the concentration at half of the fitted maximal effect; nearly all actives have a fitted effect of over 55% in size
Summary of the method: as §1

[20] = qHTS of pediatric cancer cell lines to identify multiple opportunities for drug repurposing: Confirmatory screen for TC32 cells (AID 1347118)
Summary of the method: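 Luminescent CellTiter-Glo read-out of metabolically active TC32 cells after 48 h compound exposure. Primary: MIPE 11-point, 0.78 nM–46 µM; NPC 8-point, 0.59 nM–46 µM. Confirmatory: 11-point dilutions.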

Measured: Potency

Nc1c(Cl)c(Cl)c(Cl)c(Cl)c1Cl
inactive: [1] | [2] | [3] | [4] | [5] | [6] | [7] | [8] | [9] | [10] | [11]

Cc1c(N)nc([C@H](CC(N)=O)NC[C@@H](N)C(N)=O)nc1C(=O)N[C@H](C(=O)N[C@@H](C)[C@H](O)[C@@H](C)C(=O)N[C@@H](C(=O)NCCc1nc(-c2nc(C(=O)NCCC[S+](C)C)cs2)cs1)[C@@H](C)O)C(O[C@H]1O[C@H](CO)[C@H](O)[C@@H](O)[C@@H]1O[C@H]1O[C@H](CO)[C@@H](O)[C@H](OC(N)=O)[C@H]1O)c1cnc[nH]1 (stereo partly drawn)
inactive: [1] | [3] | [6] | [10] | [11] | [13]
active: [2] 1660 nM | [4] 1660 nM | [5] 526 nM | [7] 1720 nM | [9] 590 nM | [12] 9270 nM

COC(=O)[C@@H](N)CCCN=C(N)N[N+](=O)[O-]
inactive: [1] | [2] | [5] | [6] | [7] | [9] | [10] | [11]
active: [3] 6070 nM | [4] 9350 nM

O=C(O)CNC(=O)c1c(O)c2ccccc2n(Cc2ccccc2)c1=O
inactive: [1] | [2] | [3] | [4] | [5] | [6] | [9] | [14] | [10] | [11]

C[C@@H]1O[C@@H](O[C@@H]2C=C3CC[C@@H]4[C@@H](CC[C@]5(C)[C@H](c6ccc(=O)oc6)CC[C@@]45O)[C@@]3(C)CC2)[C@H](O)[C@H](O)[C@H]1O
active: [1] 23.5 nM | [2] 52.6 nM | [3] 96.1 nM | [4] 83.3 nM | [5] 14.8 nM | [15] 19.3 nM | [7] 17.2 nM | [9] 4.7 nM | [11] 23.5 nM | [16] 82.7 nM | [12] 52.2 nM | [17] 41.4 nM | [18] 7.4 nM | [13] 58.5 nM | [19] 13.1 nM | [20] 23.3 nM

O=C(O)C(Cl)Cl
inactive: [1] | [2] | [3] | [4] | [5] | [6] | [7] | [8] | [9] | [14] | [11]

Clc1ccccc1C(c1ccccc1)(c1ccccc1)n1cccn1
inactive: [1] | [2] | [3] | [5] | [6] | [8] | [9] | [14] | [10] | [11]

COC1=CC(C)=C[C@@H](C)[C@@H](O)[C@@H](C)CC(C)=CC=C[C@H](OC)[C@H]([C@@H](C)[C@@H](O)[C@H](C)[C@@]2(O)C[C@@H](O)[C@H](C)[C@@H](C(C)C)O2)OC1=O
inactive: [12] | [18]
active: [1] 37200 nM | [2] 29600 nM | [3] 13.6 nM | [4] 9.3 nM | [15] 4.9 nM | [6] 14800 nM | [7] 1.4 nM | [9] 5.9 nM | [14] 41.8 nM | [11] 16600 nM

O=[N+]([O-])c1ncc[nH]1
inactive: [1] | [2] | [3] | [5] | [6] | [7] | [8] | [9] | [14] | [10] | [11]

CC(C)(O)C(=O)Nc1ccc([N+](=O)[O-])c(C(F)(F)F)c1
inactive: [1] | [2] | [6]
active: [3] 24100 nM | [4] 5900 nM | [8] 29600 nM

COc1cc([C@@H]2c3cc4c(cc3[C@@H](O)C3COC(=O)C32)OCO4)cc(OC)c1O (stereo partly drawn)
active: [2] 20.9 nM | [4] 6620 nM | [5] 13.2 nM | [7] 34.3 nM | [12] 522 nM | [18] 185 nM | [19] 737 nM | [20] 585 nM
inactive: [1] | [6] | [9] | [13]

CN1CCN(c2ccc([N+](=O)[O-])c3no[n+]([O-])c23)CC1
active: [2] 26400 nM | [7] 34300 nM
inactive: [1] | [3] | [14] | [10]

COc1ccc(CC2NCCc3cc(OC)c(OC)cc32)cc1OC (stereo not drawn)
inactive: [1] | [2] | [3] | [5] | [6] | [8] | [9] | [14] | [11]

C[C@@H]1CC[C@H]2[C@@H](C)C(=O)O[C@@H]3O[C@@]4(C)CC[C@H]1[C@]32OO4
inactive: [1] | [2] | [3] | [4] | [5] | [6] | [14]
